Where two headings read alike, the source gives them in different places.

One test concerns BMX. The conditions noted are these: concentration: 1 μM,replicates: in singlicate; n = 1.
In another test the test system is BRAF. The conditions noted are these: concentration: 1 μM,replicates: in singlicate; n = 1.
The test system of another test is T1, BRK.
T1 construct: gene PTK6
The note with it: concentration: 1 μM,replicates: in singlicate; n = 1.

A further test relates to BRSK1. The conditions noted are these: concentration: 1 μM,replicates: in singlicate; n = 1.
The next test concerns BRSK2. The conditions noted are these: concentration: 1 μM,replicates: in singlicate; n = 1.
The test system of another test is BTK. The note with it: n = 1.
The test system of another test is BUB1. The conditions noted are these: concentration: 1 μM,replicates: in singlicate; n = 1.
A further test relates to CAMK1B. The conditions noted are these: concentration: 1 μM,replicates: in singlicate; n = 1.
Another test deals with CAMK1D. The conditions noted are these: concentration: 1 μM,replicates: in singlicate; n = 1.
In a further test the test system is CAMK1G. The conditions noted are these: concentration: 1 μM,replicates: in singlicate; n = 1.
In a further test the test system is CAMK1. The note with it: concentration: 1 μM,replicates: in singlicate; n = 1.
Another test deals with CAMK2A. The conditions noted are these: concentration: 1 μM,replicates: in singlicate; n = 1.
The subject of another test is CAMK2B. The conditions noted are these: concentration: 1 μM,replicates: in singlicate; n = 1.
A further test relates to CAMK2D. The conditions noted are these: concentration: 1 μM,replicates: in singlicate; n = 1.
For another test, the system named is CAMK2G. The note with it: concentration: 1 μM,replicates: in singlicate; n = 1.
The next test relates to CAMK4. The conditions noted are these: concentration: 1 μM,replicates: in singlicate; n = 1.
A further test relates to CAMKK1. The conditions noted are these: concentration: 1 μM,replicates: in singlicate; n = 1.
Another test concerns CAMKK2. The conditions noted are these: concentration: 1 μM,replicates: in singlicate; n = 1.
The subject of the next test is CASK. The conditions noted are these: concentration: 1 μM,replicates: in singlicate; n = 1.
A further test has as its system T2, CDC2L1.
T2 construct: gene CDK11B
The note with it: concentration: 1 μM,replicates: in singlicate; n = 1.

The mark [1] stands for this setting: concentration: 1 μM,replicates: in singlicate.
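Further: KINOMEscan kinase panel screen.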

Consider `Cn1ccc2ncnc(Oc3ccc(NC(=O)Nc4cccc(C(F)(F)F)c4)c(Cl)c3)c21`, for which the “%Inh” value in the test on BMX amounted to 15%; in the test with BRAF, 46%; with BRK it was 5%; with BRSK1, 0%; in the test on BRSK2 it was 0%; in the test on BTK (setting [1]) it was 0%. Moreover, the “%Inh” value is reported as 0% with BUB1; 16% with CAMK1B; 16% with CAMK1D; 1% in the test with CAMK1G; 4% with CAMK1; 0% with CAMK2A. Further, the “%Inh” value with CAMK2B is reported as 0%; in the test on CAMK2D, 7%; with CAMK2G it was 0%; with CAMK4, 6%; with CAMKK1, 0%; with CAMKK2, 0%. The “%Inh” value in the test with CASK and in the test on CDC2L1 was 0% each time.

In the case of `C[C@@H](Oc1cc(-n2cnc3cc(-c4cnn(C)c4)ccc32)sc1C(N)=O)c1ccccc1Cl` [GSK580432], the “%Inh” value with BMX is recorded as 22%; in the test with BRAF it was 0%; with BRK, 0%; with BRSK1, 82%; in the test on BRSK2, 93.3%; with BTK (setting [1]) it was 0%. Moreover, the “%Inh” value in the test on BUB1 came out at 27%; in the test on CAMK1B it was 22%; with CAMK1D, 31%; in the test on CAMK1G, 26%; with CAMK1, 39%; in the test on CAMK2A, 0%. For the same compound, the “%Inh” value in the test with CAMK2B worked out at 9%; in the test with CAMK2D it was 23%; with CAMK2G, 25%; in the test with CAMK4, 0%; in the test with CAMKK1 it was 59%; in the test on CAMKK2, 90.3%. Besides, the “%Inh” value in the test with CASK is on record as 23%; with CDC2L1 it was 0%.

As to `Cn1cc(-c2cccc3c(N)c(C(N)=O)nnc23)cn1`, the “%Inh” value with BMX amounted to 15%; with BRAF it was 30%; in the test on BRK, 8%; in the test with BRSK1, 11%; in the test on BRSK2, 18%; in the test with BTK (1 µM) it was 86%. In addition, the “%Inh” value with BUB1 came out at 32%; with CAMK1B, 0%; in the test with CAMK1D, 29%; with CAMK1G it was 7%; with CAMK1, 33%; in the test with CAMK2A, 7%. The “%Inh” value worked out at 2% with CAMK2B; 15% with CAMK2D; 0% in the test on CAMK2G; 0% in the test on CAMK4; 5% with CAMKK1; 6% with CAMKK2. Further, the results for the “%Inh” value with CASK and with CDC2L1 were 4% and 1%, respectively.

With `CS(=O)(=O)c1cccc(CNc2nc(Nc3ccc4c(c3)[C@@H]3C[C@@H]4CNC3=O)ncc2C(F)(F)F)c1`, the “%Inh” value in the test on BMX was found to be 4%; with BRAF, 0%; in the test with BRK, 0%; with BRSK1, 0%; with BRSK2, 0%; in the test on BTK (setting [1]) it was 0%. For the same compound, the “%Inh” value came to 0% with BUB1; 19% in the test with CAMK1B; 0% in the test on CAMK1D; 0% in the test with CAMK1G; 1% in the test on CAMK1; 0% in the test on CAMK2A. For the same compound, the “%Inh” value with CAMK2B turned out to be 0%; in the test on CAMK2D, 0%; in the test with CAMK2G, 0%; in the test on CAMK4, 0%; in the test with CAMKK1, 41%; in the test with CAMKK2, 15%. For the same compound, the “%Inh” value with CASK and with CDC2L1 was 0% in each case.

Take `O=C(NCC1CC1)c1ccc(-c2cc(C(=O)NC3CC3)ccc2F)cc1` [GW810445]: the “%Inh” value in the test on BMX, in the test with BRAF, in the test with BRK, with BRSK1, in the test on BRSK2 and with BTK (setting [1]) was 0% throughout. Moreover, the “%Inh” value with BUB1 amounted to 22%; with CAMK1B it was 21%; in the test with CAMK1D it was 0%; in the test with CAMK1G, 0%; with CAMK1, 0%; in the test with CAMK2A, 0%. The “%Inh” value in the test on CAMK2B, in the test with CAMK2D, with CAMK2G, in the test with CAMK4, in the test with CAMKK1 and with CAMKK2 was 0% each time. Further, the “%Inh” value in the test on CASK amounted to 41%; in the test with CDC2L1, 0%.

On to `Cc1ccn2nc(-c3ccc(F)cc3)c(-c3ccncc3)c2c1.Cl` [GW457859], for which the “%Inh” value in the test on BMX was determined as 8%; with BRAF, 49%; in the test on BRK, 0%; with BRSK1, 0%; in the test with BRSK2, 0%; in the test with BTK (setting [1]), 22%. Further, the “%Inh” value is on record as 87% with BUB1; 30% with CAMK1B; 1% in the test with CAMK1D; 0% with CAMK1G; 16% in the test on CAMK1; 0% in the test with CAMK2A. In addition, the “%Inh” value in the test on CAMK2B came out at 0%; in the test on CAMK2D it was 0%; in the test with CAMK2G, 15%; in the test on CAMK4, 0%; with CAMKK1 it was 0%; in the test on CAMKK2, 9%. The results for the “%Inh” value in the test on CASK and in the test on CDC2L1 were 6% and 0%, respectively.

Consider `Cn1ccc2ncnc(Oc3ccc(NC(=O)Nc4ccnc(C(F)(F)F)c4)c(Cl)c3)c21`, for which the “%Inh” value is given as 17% in the test with BMX; 45% in the test with BRAF; 0% in the test on BRK; 0% in the test with BRSK1; 0% in the test with BRSK2; 0% with BTK (setting [1]). For the same compound, the “%Inh” value in the test with BUB1 was found to be 5%; in the test on CAMK1B it was 0%; in the test on CAMK1D it was 0%; in the test on CAMK1G it was 31%; in the test on CAMK1, 0%; with CAMK2A, 0%. The “%Inh” value in the test with CAMK2B is recorded as 0%; in the test on CAMK2D, 13%; with CAMK2G, 25%; in the test with CAMK4 it was 0%; with CAMKK1, 13%; in the test with CAMKK2, 7%. The “%Inh” value in the test on CASK and in the test on CDC2L1 was 0% each time.

Turning to `CSc1nccc(-c2c(-c3ccc(F)cc3)ncn2CCCN2CCOCC2)n1.Cl` [SB-217146], the “%Inh” value is 0% in the test with BMX; 4% in the test on BRAF; 0% with BRK; 0% with BRSK1; 0% in the test on BRSK2; 0% in the test on BTK (setting [1]). In addition, the “%Inh” value with BUB1 came out at 14%; in the test with CAMK1B it was 0%; in the test on CAMK1D, 12%; with CAMK1G, 0%; in the test with CAMK1, 6%; with CAMK2A, 0%. The “%Inh” value in the test on CAMK2B, in the test with CAMK2D, in the test on CAMK2G, in the test with CAMK4, in the test on CAMKK1 and in the test on CAMKK2 was 0% throughout. Also, the “%Inh” value with CASK and with CDC2L1 was 0% in each case.

Turning to `C[C@@H]1CNc2c(sc3ccc4nc(-c5ccc(O)cc5)ccc4c23)C(=O)N1`, the “%Inh” value was 14% in the test on BMX; 0% with BRAF; 0% in the test on BRK; 48% with BRSK1; 72% in the test with BRSK2; 0% with BTK (setting [1]). The “%Inh” value with BUB1 is 58%; in the test with CAMK1B, 13%; with CAMK1D, 0%; in the test on CAMK1G it was 16%; in the test with CAMK1, 16%; with CAMK2A it was 35%. Besides, the “%Inh” value in the test on CAMK2B is reported as 36%; in the test with CAMK2D, 32%; in the test with CAMK2G, 23%; in the test on CAMK4 it was 30%; in the test with CAMKK1, 40%; with CAMKK2, 58%. For the same compound, the “%Inh” value in the test with CASK and in the test with CDC2L1 was 0% throughout.

As to `O=c1[nH]cc(-c2ccc(O)cc2)c2sc(-c3ccncc3)cc12` [GSK1033723], the “%Inh” value in the test on BMX stood at 18%; with BRAF, 1%; with BRK, 7%; in the test with BRSK1 it was 29%; in the test with BRSK2 it was 0%; in the test on BTK (setting [1]), 0%. The “%Inh” value is given as 15% in the test on BUB1; 0% in the test on CAMK1B; 20% in the test on CAMK1D; 1% in the test on CAMK1G; 6% in the test on CAMK1; 0% with CAMK2A. Also, the “%Inh” value in the test with CAMK2B is recorded as 0%; in the test on CAMK2D it was 4%; with CAMK2G, 29%; in the test on CAMK4, 0%; in the test with CAMKK1, 15%; in the test on CAMKK2, 15%. The “%Inh” value in the test on CASK is 15%; with CDC2L1, 0%.

Values taken from paper PMC5540273 (PLoS ONE, 2017).
